# Source: the supplement of paper PMC7411054
# What was measured:
# Details in all cases: treatment time: 24 h
# A549-ACTB-RAB5A [1] = assay: lowest phenotypically active concentration; higher = less potent
# In short: (§1)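 After 24 h at 0.3, 1, 3 or 9 µM, with four wells per treatment, fifteen gene-edited A549, HepG2 and WPMY1 reporter lines carrying BFP, GFP and RFP/FusionRed were imaged live. Each well's live-cell features were expressed relative to solvent control wells. Deviation required ≥3 of 4 wells past the 95th percentile of control Euclidean distances, and reproducibility a median replicate Pearson correlation over the 95th percentile of non-replicates. Phenotypic activity rested on both.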
# A549-GM130-SQSTM1 [2] = assay: as above
# In short: as §1
# A549-TUBA1B-RELA [3] = assay: as above
# In short: as §1
# HepG2-ACTB-RAB5A [4] = assay: as above
# In short: as §1
# HepG2-TP53BP1-CLTA [5] = assay: as above
# In short: as §1
# A549-ACTB-RAB5A [6] = assay: phenotypically active (imaging signature differs from DMSO and reproducible) at any of 0.3-9 uM (binary (1 = active, 0 = inactive)); higher = active
# In short: as §1
# A549-CANX-COX4 = assay: as above
# In short: as §1
# A549-GM130-SQSTM1 [7] = assay: as above
# In short: as §1
# A549-TP53BP1-CLTA = assay: as above
# In short: as §1
# A549-TUBA1B-RELA [8] = assay: as above
# In short: as §1
# HepG2-ACTB-RAB5A [9] = assay: as above
# In short: as §1
# HepG2-CANX-COX4 = assay: as above
# In short: as §1
# HepG2-GM130-SQSTM1 = assay: as above
# In short: as §1
# HepG2-TP53BP1-CLTA [10] = assay: as above
# In short: as §1
# HepG2-TUBA1B-RELA = assay: as above
# In short: as §1
# WPMY1-ACTB-RAB5A = assay: as above
# In short: as §1
# WPMY1-CANX-COX4 = assay: as above
# In short: as §1
# WPMY1-GM130-SQSTM1 = assay: as above
# In short: as §1
# WPMY1-TP53BP1-CLTA = assay: as above
# In short: as §1
# WPMY1-TUBA1B-RELA = assay: as above
# In short: as §1
Compound,lowest phenotypically active concentration (A549-ACTB-RAB5A [1]) [µM],lowest phenotypically active concentration (A549-GM130-SQSTM1 [2]) [µM],lowest phenotypically active concentration (A549-TUBA1B-RELA [3]) [µM],lowest phenotypically active concentration (HepG2-ACTB-RAB5A [4]) [µM],lowest phenotypically active concentration (HepG2-TP53BP1-CLTA [5]) [µM],phenotypically active (A549-ACTB-RAB5A [6]),phenotypically active (A549-CANX-COX4),phenotypically active (A549-GM130-SQSTM1 [7]),phenotypically active (A549-TP53BP1-CLTA),phenotypically active (A549-TUBA1B-RELA [8]),phenotypically active (HepG2-ACTB-RAB5A [9]),phenotypically active (HepG2-CANX-COX4),phenotypically active (HepG2-GM130-SQSTM1),phenotypically active (HepG2-TP53BP1-CLTA [10]),phenotypically active (HepG2-TUBA1B-RELA),phenotypically active (WPMY1-ACTB-RAB5A),phenotypically active (WPMY1-CANX-COX4),phenotypically active (WPMY1-GM130-SQSTM1),phenotypically active (WPMY1-TP53BP1-CLTA),phenotypically active (WPMY1-TUBA1B-RELA)
O=C1Cc2cc(CCN3CCN(c4nsc5ccccc45)CC3)c(Cl)cc2N1 [ziprasidone],9,9,9,3,9,1 (active),0 (inactive),1 (active),0 (inactive),1 (active),1 (active),0 (inactive),1 (active),1 (active),1 (active),0 (inactive),0 (inactive),0 (inactive),0 (inactive),0 (inactive)
CC(CN(C)C)CN1c2ccccc2Sc2ccccc21.CC(CN(C)C)CN1c2ccccc2Sc2ccccc21 (stereo not given) [alimemazine],9,9,9,9,9,1 (active),0 (inactive),1 (active),0 (inactive),1 (active),1 (active),0 (inactive),1 (active),1 (active),1 (active),1 (active),0 (inactive),1 (active),0 (inactive),1 (active)
O=c1cc(N2CCOCC2)oc2c(-c3cccc4c3sc3ccccc34)cccc12,1,1,3,1,1,1 (active),0 (inactive),1 (active),0 (inactive),1 (active),1 (active),1 (active),1 (active),1 (active),1 (active),1 (active),1 (active),1 (active),1 (active),1 (active)
O=C(CCCN1CCC(O)(c2ccc(Cl)cc2)CC1)c1ccc(F)cc1 [haloperidol],3,9,9,9,9,1 (active),0 (inactive),1 (active),0 (inactive),1 (active),1 (active),0 (inactive),1 (active),1 (active),1 (active),0 (inactive),0 (inactive),1 (active),0 (inactive),0 (inactive)
CNCCCC12CCC(c3ccccc31)c1ccccc12 [maprotiline],3,3,3,9,9,1 (active),0 (inactive),1 (active),0 (inactive),1 (active),1 (active),0 (inactive),1 (active),1 (active),1 (active),1 (active),1 (active),1 (active),1 (active),1 (active)
